Test results reported in PubChem BioAssay (NCATS).
A number with no mark means an inactive call. Inconclusive results are not listed. Where a call stands in place of a potency, no number is given. Calls of active or inactive are those of the source. Unless noted, calls come from the whole dose curve; as a rule, active = well fitted curve in the direction sought with a large enough effect; inconclusive = small, poorly fitted or top-dose-only effect, or another doubt; inactive = no such curve, though single readings can be large; an effect the other way counts as inactive or inconclusive.

Columns and labels:
[1] = biological target: ATP-dependent 6-phosphofructokinase (Trypanosoma brucei brucei) (UniProt O15648); assay: qHTS Assay to Find Inhibitors of T. brucei phosphofructokinase: hit validation (AID 492961);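 note: luminescence reports ADP formed as PFK phosphorylates fructose-6-phosphate with ATP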
ATP-dependent 6-phosphofructokinase (Trypanosoma brucei brucei), sequence (O15648 whole entry, looked up): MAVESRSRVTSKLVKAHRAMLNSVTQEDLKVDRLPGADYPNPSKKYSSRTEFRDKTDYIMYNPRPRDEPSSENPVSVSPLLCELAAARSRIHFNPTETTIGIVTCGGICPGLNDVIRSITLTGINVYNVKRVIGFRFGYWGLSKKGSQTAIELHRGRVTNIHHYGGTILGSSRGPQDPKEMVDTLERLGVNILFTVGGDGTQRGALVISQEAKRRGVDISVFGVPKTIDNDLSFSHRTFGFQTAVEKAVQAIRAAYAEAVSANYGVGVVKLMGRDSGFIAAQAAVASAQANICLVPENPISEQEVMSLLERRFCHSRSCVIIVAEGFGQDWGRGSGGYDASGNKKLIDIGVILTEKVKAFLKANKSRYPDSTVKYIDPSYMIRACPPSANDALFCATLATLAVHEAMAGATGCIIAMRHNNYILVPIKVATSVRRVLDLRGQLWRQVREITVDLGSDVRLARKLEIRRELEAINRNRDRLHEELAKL
Outline: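 Percent activity derived from corrected luminescence, normalized between 0x and 1x enzyme controls, then fitted to concentration-response curves. Conditions: 1.25 nM PFK, 0.1 mM ATP, 0.5 mM F6P, 45 min RT.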

[2] = qHTS profiling for inhibitors of Plasmodium falciparum proliferation (AID 504749); note: nearly all actives have a fitted effect of over 60% in size; note: potency is the fitted concentration of half-maximal effect; conditions: P. falciparum in erythrocytes, SYBR Green DNA, 72 h
Outline: (§1)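 Fluorescence of SYBR Green-bound parasite DNA, read at 485/535 nm, served as the growth measure. Infected erythrocytes were cultured with compound 72 h; artemisinin (0.29 uM) and DMSO wells defined the normalization range.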

[3] = test system: AS120; assay: as above; conditions: P. falciparum in erythrocytes, SYBR Green DNA, 72 h; series mostly up to 28.7 µM
Outline: as §1

[4] = test system: ATS189; assay: as above; conditions: P. falciparum in erythrocytes, SYBR Green DNA, 72 h; series mostly up to 28.7 µM
Outline: as §1

[5] = test system: CP185; assay: as above; conditions: P. falciparum in erythrocytes, SYBR Green DNA, 72 h; series mostly up to 28.7 µM
Outline: as §1

[6] = test system: CP191; assay: as above; conditions: P. falciparum in erythrocytes, SYBR Green DNA, 72 h; series mostly up to 28.7 µM
Outline: as §1

[7] = test system: CP192; assay: as above; conditions: P. falciparum in erythrocytes, SYBR Green DNA, 72 h; series mostly up to 28.7 µM
Outline: as §1

[8] = test system: CP201; assay: as above; conditions: P. falciparum in erythrocytes, SYBR Green DNA, 72 h; series mostly up to 28.7 µM
Outline: as §1

[9] = test system: CP237; assay: as above; conditions: P. falciparum in erythrocytes, SYBR Green DNA, 72 h; series mostly up to 28.7 µM
Outline: as §1

[10] = test system: CP247; assay: as above; conditions: P. falciparum in erythrocytes, SYBR Green DNA, 72 h; series mostly up to 28.7 µM
Outline: as §1

[11] = test system: DIV30; assay: as above; conditions: P. falciparum in erythrocytes, SYBR Green DNA, 72 h; series mostly up to 28.7 µM
Outline: as §1

[12] = test system: HB3; assay: as above; conditions: P. falciparum in erythrocytes, SYBR Green DNA, 72 h; series mostly up to 28.7 µM
Outline: as §1

[13] = test system: P94_40; assay: as above; conditions: P. falciparum in erythrocytes, SYBR Green DNA, 72 h; series mostly up to 28.7 µM
Outline: as §1

[14] = test system: PC49; assay: as above; conditions: P. falciparum in erythrocytes, SYBR Green DNA, 72 h; series mostly up to 28.7 µM
Outline: as §1

[15] = test system: TAB113; assay: as above; conditions: P. falciparum in erythrocytes, SYBR Green DNA, 72 h; series mostly up to 28.7 µM
Outline: as §1

[16] = test system: W2; assay: as above; conditions: P. falciparum in erythrocytes, SYBR Green DNA, 72 h; series mostly up to 28.7 µM
Outline: as §1

[17] = biological target: Cytochrome P450 3A4 (Homo sapiens) (UniProt P08684); assay: qHTS Assay for Inhibitors and Substrates of Cytochrome P450 3A4 (AID 884); note: nearly all actives have a fitted effect of over 50% in size; note: potency is the fitted concentration of half-maximal effect
Cytochrome P450 3A4 (Homo sapiens), sequence (P08684 whole entry, looked up): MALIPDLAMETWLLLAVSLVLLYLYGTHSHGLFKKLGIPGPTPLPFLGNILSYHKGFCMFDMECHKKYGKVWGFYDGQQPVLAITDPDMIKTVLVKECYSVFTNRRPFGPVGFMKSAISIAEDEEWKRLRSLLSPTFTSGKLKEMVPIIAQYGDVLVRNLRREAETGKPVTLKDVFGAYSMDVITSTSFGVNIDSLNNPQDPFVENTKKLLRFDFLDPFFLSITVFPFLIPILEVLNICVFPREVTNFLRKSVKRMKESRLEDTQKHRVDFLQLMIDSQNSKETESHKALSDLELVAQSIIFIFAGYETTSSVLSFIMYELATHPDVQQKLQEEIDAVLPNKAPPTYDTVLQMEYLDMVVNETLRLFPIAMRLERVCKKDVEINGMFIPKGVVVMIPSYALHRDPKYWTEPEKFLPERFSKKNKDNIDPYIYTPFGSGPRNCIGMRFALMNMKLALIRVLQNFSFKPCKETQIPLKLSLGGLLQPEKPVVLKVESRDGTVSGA
Outline: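 Luminescent readout of luciferin produced by CYP3A4 (20 nM) dealkylation of Luciferin-PPXE, 25 uM (its KM). NADPH-driven reaction ran 60 min at RT after 10 min compound preincubation; data scaled to 57 uM ketoconazole as 100% inhibition.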

[18] = biological target: Muscarinic acetylcholine receptor M1 (Rattus norvegicus) (UniProt P08482); assay: qHTS Assay for Antagonists of Acetylcholine Muscarinic M1 Receptor: Kinetic Measurement of Intracellular Calcium Response (AID 943);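 note: Fluo-4 calcium signal as peak divided by basal fluorescence over 4 min; nearly all actives have a fitted effect of over 75% in size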
Muscarinic acetylcholine receptor M1 (Rattus norvegicus), sequence (P08482 whole entry, looked up): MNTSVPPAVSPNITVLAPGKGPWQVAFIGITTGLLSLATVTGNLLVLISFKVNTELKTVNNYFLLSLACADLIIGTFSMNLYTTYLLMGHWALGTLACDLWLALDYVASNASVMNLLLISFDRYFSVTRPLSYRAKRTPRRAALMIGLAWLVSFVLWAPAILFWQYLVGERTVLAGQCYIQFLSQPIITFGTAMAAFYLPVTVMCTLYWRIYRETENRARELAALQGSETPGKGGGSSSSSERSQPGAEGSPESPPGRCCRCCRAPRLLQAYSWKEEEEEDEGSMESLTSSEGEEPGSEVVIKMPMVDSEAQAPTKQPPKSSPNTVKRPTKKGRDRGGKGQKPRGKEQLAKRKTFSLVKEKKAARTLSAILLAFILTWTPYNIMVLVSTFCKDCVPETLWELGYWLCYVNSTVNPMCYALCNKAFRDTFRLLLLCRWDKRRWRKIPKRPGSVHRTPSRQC
Outline: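 Quantitative HTS in CHO-M1 (rat receptor) cells: 10 min compound exposure ahead of 100 nM carbachol, Fluo-4 fluorescence followed 4 min, value expressed as peak-to-basal ratio.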

[19] = biological target: Lysosomal acid glucosylceramidase (Homo sapiens) (UniProt P04062); assay: Glucocerebrosidase-p2 (AID 348; in the data active = potency below about 10 µM; note: potency is the fitted concentration of half-maximal effect); conditions: purified GBA, blue fluorogenic substrate, 40 min
Lysosomal acid glucosylceramidase (Homo sapiens), sequence (P04062 whole entry, looked up): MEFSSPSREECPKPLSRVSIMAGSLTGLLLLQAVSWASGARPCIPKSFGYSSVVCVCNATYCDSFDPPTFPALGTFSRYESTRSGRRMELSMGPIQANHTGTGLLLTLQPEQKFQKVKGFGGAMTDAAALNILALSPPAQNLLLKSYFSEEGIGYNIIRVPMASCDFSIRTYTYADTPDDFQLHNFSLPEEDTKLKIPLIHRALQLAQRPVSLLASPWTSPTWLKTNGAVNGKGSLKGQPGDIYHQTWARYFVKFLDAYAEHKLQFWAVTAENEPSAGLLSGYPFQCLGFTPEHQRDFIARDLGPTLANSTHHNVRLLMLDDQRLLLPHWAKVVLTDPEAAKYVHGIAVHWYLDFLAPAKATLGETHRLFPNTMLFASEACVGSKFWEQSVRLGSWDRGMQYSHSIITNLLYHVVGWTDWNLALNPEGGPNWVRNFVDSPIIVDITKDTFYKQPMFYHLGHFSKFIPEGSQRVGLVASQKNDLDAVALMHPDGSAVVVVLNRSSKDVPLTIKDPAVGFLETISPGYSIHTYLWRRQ
Outline: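 Normal human glucocerebrosidase (0.2 nM) with blue fluorogenic substrate (80 uM final) in citrate/phosphate pH 5.9 with 10mM sodium taurocholate, 0.01% tween-20; 40 min RT, NaOH/glycine stop; fluorescence Ex 365/Em 440; AC50 from a titration from 0.6 nM upwards.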

[20] = qHTS Assay for Identification of Small Molecule Agonists for Hypoxia Response Element Signaling Pathway (AID 914; active = well fitted activation curve with a large enough effect in the signal ratio, with a control signal flat, not every such curve was filed as active; the % refers to the signal ratio); conditions: ME-180 (cervical carcinoma) HRE-bla reporter, beta-lactamase ratio, CoCl2, 17 h; activation: active compounds read high
Outline: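 HRE-bla ME-180 cells with beta-lactamase reporter under hypoxia response element, compounds with EC50 CoCl2 for 17 hours at 37 C. CCF4 substrate, 460nm/530nm emission ratio gave %Activity; AC50 from titration series.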

[21] = at 28.7 µM (top of the series), parasite line A
[22] = at 28.7 µM (top of the series), parasite line B

C(=C/c1ccccc1)/CN1CCN(C(c2ccccc2)c2ccccc2)CC1
outcome [1]: inactive | activity, negative = inhibition ([2]; at 12.8 µM (top of the series), parasite line A): 1.36% | Potency [3]: inactive | Potency [4]: inactive | Potency [5]: inactive | Potency [6]: inactive | Potency [7]: inactive | Potency [8]: inactive | Potency [9]: 3.55 µM (active) | Potency [10]: inactive | Potency [11]: inactive | Potency [12]: inactive | Potency [13]: inactive | Potency [14]: inactive | Potency [15]: inactive | Potency [16]: 5.1 µM (active)

O=[N+]([O-])c1ccc(CSc2ncnc3c2ncn3[C@@H]2O[C@@H](CO)[C@@H](O)[C@H]2O)cc1
Potency [17]: inactive

N[C@H](COP(=O)(O)O)C(=O)O
outcome [1]: inactive | activity, negative = inhibition [2, 21]: 15.2% | activity, negative = inhibition [2, 22]: 6.94% | Potency [3]: inactive | Potency [4]: inactive | Potency [5]: inactive | Potency [6]: inactive | Potency [7]: inactive | Potency [8]: inactive | Potency [9]: inactive | Potency [10]: inactive | Potency [11]: inactive | Potency [12]: inactive | Potency [13]: inactive | Potency [14]: inactive | Potency [15]: inactive | Potency [16]: inactive

CC(=O)N1CCN(c2ccc(OC[C@@H]3CO[C@@](Cn4ccnc4)(c4ccc(Cl)cc4Cl)O3)cc2)CC1
outcome [1]: inactive | activity, negative = inhibition [2, 21]: -14.8% | activity, negative = inhibition [2, 22]: -14.2% | Potency [3]: inactive | Potency [4]: inactive | Potency [5]: inactive | Potency [6]: inactive | Potency [7]: inactive | Potency [8]: inactive | Potency [9]: inactive | Potency [10]: inactive | Potency [11]: inactive | Potency [12]: inactive | Potency [13]: inactive | Potency [14]: inactive | Potency [15]: inactive | Potency [16]: inactive

O=C1O/C(=C\Br)CC[C@@H]1c1cccc2ccccc12
Potency [17]: 3.98 µM (active)

CNC(=O)[C@@H]1O[C@@H](n2cnc3c(NCc4ccc(N)cc4)ncnc32)[C@@H](O)[C@H]1O
Potency [18]: inactive

C[C@H]1CN(S(=O)(=O)c2cccc3cnccc23)CCN1
Potency [18]: inactive

Cc1cc(O)c(C(C)C)cc1C1(c2cc(C(C)C)c(O)cc2C)OC(=O)c2ccccc21
Potency [19]: > 11.4 µM | Potency [17]: 1.58 µM (active)

C[C@H]1CC(C)(C)C[C@@](OCCN2CCCCC2)(c2ccccc2)C1
Potency [19]: > 11.4 µM

O=C(O)/C=C\c1cnc[nH]1
activation [20]: -4.56%

Nc1ccc(CCNc2ncnc3c2ncn3[C@@H]2O[C@@H](CO)[C@H](O)[C@@H]2O)cc1
activation [20]: 0.683%

CN1C[C@@H](O)[C@@H](O)[C@@H](O)[C@@H]1CO
activation [20]: 11.9%

Nc1nc2c(nc(Br)n2[C@@H]2O[C@H]3COP(=O)(O)O[C@@H]3[C@H]2O)c(=O)[nH]1
Potency [18]: inactive

NC[C@H](O)C1CCCCCCC1
Potency [18]: inactive

N#CCCn1c(=O)c(CCc2ccccc2)nc2cnc(Oc3ccccc3)nc21
Potency [17]: 2.51 µM (active)

Nc1ncnc2c1nc(Sc1ccc(Cl)cc1)n2[C@@H]1O[C@H]2COP(=O)(O)O[C@@H]2[C@H]1O
Potency [18]: inactive

N.N.N.N.N.N.N.N.N.N.N.N.N.N.O.O.[Ru].[Ru].[Ru]
Potency [18]: inactive

N[C@H](CCCC(=O)O)C(=O)O
Potency [18]: inactive

C[C@]1(c2ccccc2)O[C@@H]2C[C@@H]3[C@@H]4CCC5=CC(=O)C=C[C@@]5(C)[C@]4(F)[C@H](O)C[C@]3(C)[C@@]2(C(=O)CO)O1
Potency [17]: 3.16 µM (active)

Cc1sc2ccccc2[n+]1CCC(=O)O
activation [20]: -2.73%

NC(N)=Nc1nc2ccc([N+](=O)[O-])cc2[nH]1
activity change, negative = inhibition [17]: 107% [at 11.4 µM]

OC[C@@H]1O[C@@H](n2cnc3c(N[C@@H]4C[C@@H]5CC[C@H]4C5)ncnc32)[C@@H](O)[C@H]1O
Potency [18]: inactive

CC(C)[C@H]1C(=O)C(C(N)=O)=C(O)[C@]2(O)C(=O)C3=C(O)c4c(O)ccc(N(C)C)c4C[C@H]3C[C@@H]12
Potency [18]: inactive

[N-]=[N+]=Nc1ccc(C(=O)CSC[C@@H](NC(=O)CC[C@@H](N)C(=O)O)C(=O)NCC(=O)O)cc1
Potency [18]: inactive
